Results on eight compounds are retold here after PubChem BioAssay (NCATS).

Active and inactive are the calls of the source. Calls come from the whole dose curve; as a rule, active = well fitted curve in the direction sought with a large enough effect; inactive = no such curve, though single readings can be large or run the other way.

This assay can be described thus: qHTS for small molecule inhibitors of Yes1 kinase: Counter Assay (AID 686950).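 Note: no kinase present so only ADP-Glo detection of a fixed ADP amount is tested; luminescence from ADP-Glo reporting ADP in a fixed ATP and ADP mixture.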 The following applies: series mostly up to 76.9 µM. The method, boiled down: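 Luminescence read-out from ADP-Glo quantifies a fixed ADP amount (0.02 mM ADP with 0.08 mM ATP) after 60 min at room temperature; signal is normalized between DMSO wells with ATP/ADP and with 0.1 mM ATP alone.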
Background: qHTS replaces the single test concentration by a dilution series.
As for `Cc1cc(Nc2nc(N[C@@H](C)c3ncc(F)cn3)ncc2Cl)n[nH]1`, the compound was classed as inactive.

Consider `CCOC(=O)C1=C[C@@]2(CC)CCCN3CCc4c(n1c1ccccc41)[C@H]32`, for which the compound was classed as inactive.

Regarding `NC(N)=NC(=O)c1nc(Cl)c(N)nc1N`, the outcome was inactive.

As for `CCN(CC)CCCC(C)Nc1nc(C)cc(Nc2ccc3nc(C)cc(N)c3c2)n1` (stereo not drawn), the result was inactive.

On to `CCCc1nn(C)c2c(=O)[nH]c(-c3cc(S(=O)(=O)N4CCN(C)CC4)ccc3OCC)nc12`, for which the result was inactive.

For `CN[C@@H](C)C(=O)N[C@H]1CCCC[C@H]2CC[C@@H](C(=O)N[C@@H](c3ccccc3)c3cn(CCCCc4ccc(CCCCn5cc([C@@H](NC(=O)[C@@H]6CC[C@@H]7CCCC[C@H](NC(=O)[C@H](C)NC)C(=O)N76)c6ccccc6)nn5)cc4)nn3)N2C1=O`, the call was inactive.

`O=c1[nH]c(-c2ccc(C(F)(F)F)cc2)nc2c1CSCC2`: the compound was classed as inactive.

`Fc1ccc(Cl)cc1-c1nc(Nc2ccncc2)c2nccnc2n1`: the result was inactive.
